Results taken from PubChem BioAssay AID1942 (Johns Hopkins Ion Channel Center, 2009).
Hit rate of the full screen: of about 2,400 compounds, about 580 (24%) were called active. Only a sample is shown. Unmarked numbers belong to inactive results.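 The calls were made as follows: active = activity change at or above the mean plus 3 SD of buffer wells without dofetilide, per plate; inactive = the rest.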

Each compound was assayed against Potassium voltage-gated channel subfamily KQT member 2 (Rattus norvegicus) (UniProt O88943) (assay: KCNQ2 potentiation in CHO cells – cell-based, FluxOR thallium flux, counter-screen for hERG block protector project, confirmation (AID 1942;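 also: normalized value minus buffer-control mean plus three SD of buffer wells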)). Details: FluxOR thallium flux fluorescence, at 10 µM, hits give high values.
Chain of Potassium voltage-gated channel subfamily KQT member 2 (Rattus norvegicus) (O88943 whole entry, looked up): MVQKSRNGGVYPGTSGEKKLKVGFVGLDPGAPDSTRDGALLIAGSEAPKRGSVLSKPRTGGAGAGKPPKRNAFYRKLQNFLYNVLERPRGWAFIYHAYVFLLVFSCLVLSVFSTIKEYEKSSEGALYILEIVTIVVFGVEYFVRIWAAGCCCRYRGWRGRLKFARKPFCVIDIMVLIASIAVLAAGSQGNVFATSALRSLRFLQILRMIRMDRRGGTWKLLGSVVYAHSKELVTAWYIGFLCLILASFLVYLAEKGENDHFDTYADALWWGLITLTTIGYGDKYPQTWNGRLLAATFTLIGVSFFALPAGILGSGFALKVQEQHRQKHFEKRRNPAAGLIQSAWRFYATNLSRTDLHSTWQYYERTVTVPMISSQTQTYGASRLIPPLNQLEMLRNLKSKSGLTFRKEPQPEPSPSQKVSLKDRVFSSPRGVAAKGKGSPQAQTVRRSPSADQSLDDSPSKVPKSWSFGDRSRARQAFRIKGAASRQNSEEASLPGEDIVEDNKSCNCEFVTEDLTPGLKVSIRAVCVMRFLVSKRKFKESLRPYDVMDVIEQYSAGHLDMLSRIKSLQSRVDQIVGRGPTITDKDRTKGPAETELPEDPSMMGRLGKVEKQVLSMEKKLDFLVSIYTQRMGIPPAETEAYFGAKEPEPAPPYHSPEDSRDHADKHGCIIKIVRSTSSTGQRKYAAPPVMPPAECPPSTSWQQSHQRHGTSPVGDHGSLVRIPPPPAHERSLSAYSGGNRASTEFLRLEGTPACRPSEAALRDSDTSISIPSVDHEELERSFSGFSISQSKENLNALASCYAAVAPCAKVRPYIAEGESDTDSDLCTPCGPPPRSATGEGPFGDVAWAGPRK

SMILES	activity change, less the hit threshold
Cc1c(C(=O)NNC(=O)c2ccncc2)oc2ccc(Br)cc12	-16.1%
COc1ccc(CN2CCn3ncc(C(=O)Nc4ccccc4)c3C2=O)cc1	-13.1%
COc1cc(OC)cc(C(=O)NC(=S)Nc2ccc(NC(=O)c3ccco3)cc2)c1	-20.6%
CSc1nc2c(c(=O)[nH]1)C(c1ccccc1Cl)CC(=O)N2 (stereo unspecified)	-20.4%
Cc1cccc(C(=O)CC(=O)c2cc(Cl)ccc2O)c1	-14.2%
N=C1SCC(=O)N1c1ncc(Cc2ccccc2Cl)s1	-20.8%
COc1cccc(C(=O)NC(=S)Nn2cnnc2)c1OC	-19.6%
O=c1c(-c2cccc3ccccc23)[n+]([O-])c2ccccc2n1O	5.6% (active)
C=CCn1c(=S)[nH]c2ccc(Br)cc2c1=O	12.4% (active)
Cc1ccc(/C=C/C(=O)C2C(=O)c3ccccc3C2=O)cc1	48.1% (active)
Oc1c(N=Nc2ccccn2)ccc2ccccc12	7.7% (active)
COc1ccc(-c2csc(NC(=S)NC(=O)c3ccco3)n2)cc1Br	-3.7%
COc1ccc(-c2cc(C(=O)N3CCCC3)no2)cc1	-9%
Cc1cc(NC(=O)CSc2ccc(-c3ccc(F)cc3)nn2)no1	-18.3%
O=C(CN1CCCCCC1)Nc1ccc(Oc2ccccc2)cc1	-20.3%
Cc1c(C(=O)NN2CCN(C)CC2)cccc1[N+](=O)[O-]	-11.1%
C=CCN(CC=C)C(=S)NC(=O)c1ccc(OC)c(Br)c1	46% (active)
C=CCn1c(SCC(=O)Nc2cccc(C)c2)nnc1-c1cnccn1	-26.8%
CCC(=O)NC(=S)NNC(=O)c1ccccc1[N+](=O)[O-]	-19.6%
S=c1[nH]c(-c2ccc(Cl)cc2)cs1	119% (active)
C=CCNC(=S)NC(=O)c1ccc(C)c(Br)c1	-17.6%
CCOc1ccc(NC(=O)CN(C)C(=O)c2c(-c3c(F)cccc3Cl)noc2C)cc1OCC	-16.8%
Cc1nn(CC(=O)Nc2ccc(C(=O)N3CCCC3)cc2)c(=O)c2ccccc12	11.5% (active)
CSc1ccc(C2NN=C(c3ccccc3)S2)cc1 (stereo unspecified)	-15.8%
Cc1cc([N+](=O)[O-])c(C)cc1-c1ccc(/C=N/NC(=O)Cn2nnnc2N)o1	-10%
C=CCN(c1ccc(Cl)cc1)S(=O)(=O)c1cccc(C(=O)O)c1	4.4% (active)

SMILES	activity change, less the hit threshold
COc1ccc(/C=N/NC(=O)c2ccncc2)cc1CN1CCCc2ccccc21	-22.8%
COc1cccc(OC)c1OCCOCCN1CCN(C)CC1	-21%
CC(NC(=O)c1ccc(F)cc1)c1ccc2c(c1)CCCC2 (stereo unspecified)	26.1% (active)
CN(Cc1ccccc1)C(=O)CCc1ccccc1	-22.5%
CC12CCC(C(=O)NCc3ccc4c(c3)OCO4)(CC1=O)C2(C)C (stereo unspecified)	-5.5%
C=CCn1c(SCC(=O)NCC2CCCO2)nnc1-c1ccccc1 (stereo unspecified)	-13%
CCOc1ccc(-n2cnc3sc(C)c(C)c3c2=O)cc1	-26.5%
Cc1ccc(NC(=O)c2c([N+](=O)[O-])c(C(C)(C)C)nn2C)cc1	-17.2%
Cc1ccc2cc(CCNC(=O)C(=O)c3c(C)[nH]c4ccccc34)c(=O)[nH]c2c1	-20.7%
COc1cccc(N2CC(C(=O)Nc3nnc(SCC(=O)NCC4CCCO4)s3)CC2=O)c1 (stereo unspecified)	-12.6%
S=c1[nH]nc(CSc2nc3ccccc3s2)n1C1CCCCC1	-2.2%
O=C(COC(=O)C1CCC(=O)N1)Nc1cc(Cl)ccc1Cl (stereo unspecified)	-16.9%
COc1cc(NC(=O)CSc2ncnc3sc4c(c23)CCC(C)C4)c(C(=O)O)cc1OC (stereo unspecified)	89.6% (active)
O=[N+]([O-])c1ccc(S(=O)(=O)Nc2ccc(S(=O)(=O)N3CCCC3)cc2)cc1	-23.3%
CC1CCCCC1NC(=S)NC(=O)c1cccs1 (stereo unspecified)	27.8% (active)
COc1ccc2nc(NC(=S)NC(=O)c3ccco3)sc2c1	27.9% (active)
N#Cc1cc(-c2ccccc2)nnc1Oc1ccccc1	-14.7%
O=C(NC(=S)Nc1ccccc1)c1cc(-c2ccccc2)nc2ccccc12	-5.5%
CC(C)CCNC(=O)CCc1nnc(Cc2c[nH]c3ccccc23)o1	-15.1%
N#C/C(=N\Nc1ccccc1F)c1nc(-c2ccccc2)cs1	-27.5%
CCOc1ccc(N=Nc2ccc(O)c3ncccc23)cc1	-5.6%
COc1ccc(OCC(=O)Nc2c3c(nn2-c2ccc(OC)cc2)CS(=O)(=O)C3)cc1	-16.4%
CC(=O)NCCC(=O)N(C)CC1CCN(CCc2cccc(C(F)(F)F)c2)CC1	-13.4%
Cc1ccc(N=Cc2cc(Br)cc(Cl)c2O)cc1	5.8% (active)
Cc1cc(=O)oc2c3c(cc(OCC(=O)N[C@@H](Cc4ccccc4)C(=O)O)c12)OC(C)(C)CC3	-6.7%
O=C(COc1ccccc1)NC(=S)Nc1ccc2c(c1)Cc1ccccc1-2	-19.3%

SMILES	activity change, less the hit threshold
C=CCOc1ccccc1/C=c1\sc2nc(=O)c(C)nn2c1=O	-17.3%
O=C(CCc1ccccc1)Nc1nnc(-c2ccccn2)o1	-17.4%
O=c1oc2ccccc2c(NC2CCCCC2)c1NS(=O)(=O)c1ccc(Cl)cc1	-14.5%
O=C(Nc1nnc(-c2ccccc2)o1)c1ccc(Cl)cc1	-17.9%
CCOc1ccc(N)c(SSc2cc(OCC)ccc2N)c1	-17%
C=CCNC(=O)CC(=O)N/N=C/c1cccs1	-10.2%
Cc1ccc(NC(=S)NC(=O)c2ccc(-c3ccccc3)cc2)cc1	-11%
c1ccc(-c2ccc(-c3ccncn3)cc2)cc1	-16.2%
O=c1ccn(Cc2ccc(F)cc2)c2ccnc(C(F)(F)F)c12	-16.3%
Cc1ccc(-c2nc3ccccc3c(=O)n2O)cc1	6.3% (active)
CCCCOC(=O)c1ccc(NC(=S)NC(=O)c2c(Br)c(C)nn2C)cc1	10.4% (active)
O=c1ccc(N=Nc2ccccc2)ccc1O	87.6% (active)
CCc1nnc(NS(=O)(=O)c2ccc(NC(=S)NC(=O)/C=C/c3ccc(OC)cc3)cc2)s1	-7.3%
N=c1sccn1CC(=O)Nc1ccccc1Cc1ccccc1	-16.3%
CCC[C@H]1COCCS(=O)(=O)N1Cc1ccc(Br)cc1	-9.4%
O=C1NC(=S)S/C1=C\c1ccc2ccccc2c1	53.3% (active)
O=C(COc1ccc(Cl)cc1Cl)Nc1cccnc1	-20.4%
CCOC(=O)CSc1nnc(NC(=O)c2ccc3c(c2)OCO3)s1	-23.9%
Cc1nn(-c2ccccc2)c(Cl)c1/C=C1\SC(=S)NC1=O	60.1% (active)
O=C(NC(=S)N1CCc2ccccc21)c1ccccc1Cl	65.2% (active)
CCc1cc2cc(C)cc(C)c2[nH]c1=S	2.1% (active)
Cc1cc(C)nc(NS(=O)(=O)c2ccc(NC(=O)Cc3ccccc3)cc2)n1	-11.1%
CCCCC(CC)CNC(=O)Cn1c(=S)[nH]c2ncccc2c1=O (stereo unspecified)	-9.7%
C/C=C(\C)CN1CCN(c2cccc(C)c2C)CC1	-16.9%
COC(=O)n1c(=S)oc2cc(Cl)ccc21	-10%
O=C(N=Nc1c(O)[nH]c2ccc([N+](=O)[O-])cc12)c1cc(-c2ccccc2Cl)nc2ccccc12	-10.8%

SMILES	activity change, less the hit threshold
Cc1cc(C)c(S(=O)(=O)Nc2cccc(-n3cnnn3)c2)c(C)c1	-20.5%
Cc1cc(C)n(-c2nc3sc4c(c3c(=O)[nH]2)CCCC4)n1	6.2% (active)
CCCN1CCC(NC(=O)CC2C(=O)NCCN2Cc2cccc(OC)c2)CC1 (stereo unspecified)	-17.9%
COc1cc(NC(=O)c2ccccc2OCc2ccccc2)cc(OC)c1OC	-26.8%
O=c1c(O)c(-c2ccc3c(c2)OCO3)oc2ccccc12	12% (active)
N#C/C(=N/Nc1ccc([N+](=O)[O-])cc1)C(=N)N1CCCCC1	-6.1%
Brc1ccc(-c2csc(N3CCCCCC3)n2)cc1	-13.8%
O=C(N/N=C/c1cc(Cl)ccc1O)c1ccccc1Br	6.8% (active)
Cc1onc(-c2ccccc2)c1C(=O)NC(=S)Nc1sc2c(c1C#N)CCCC2	-12.6%
COc1cccc(NC(=O)c2nn(-c3ccc(OC)cc3OC)c(=O)c3ccccc23)c1	-13.8%
N#Cc1c(NC(=O)c2cc(-n3cnnc3)ccc2Cl)sc2c1CCCC2	-10.6%
Cn1c(=S)[nH]c2sc3c(c2c1=O)CCC(C(C)(C)C)C3 (stereo unspecified)	70.3% (active)
Cn1nnnc1SCC(=O)Nc1ccccn1	-5.9%
Cc1ccc(-n2nc(C)c3c2OC(N)=C(C#N)C3c2ccoc2)cc1 (stereo unspecified)	-13.7%
CCCC(=O)NC(=S)Nc1nc(-c2ccc(OC)cc2)cs1	-16.3%
O=C(Nc1ccc(N2CCN(C(=O)c3ccc(Cl)cc3)CC2)cc1)c1ccc([N+](=O)[O-])o1	-6.1%
COc1ccc(-c2oc3ccccc3c(=O)c2OC(C)=O)cc1	7.3% (active)
O=C(Nc1c[nH]c(=O)[nH]c1=O)c1ccc2c(c1)C(=O)N(c1cccc([N+](=O)[O-])c1)C2=O	-9.9%
Cc1ccc(C2=NN(C(=O)CCCC(=O)O)C(c3ccc4c(c3)OCO4)C2)cc1 (stereo unspecified)	-16.6%
Cc1cc(-c2csc3nc[nH]c(=S)c23)cc(C)c1C	33.7% (active)
CC(C)(C)NC(=O)CN(C(=O)CS(=O)CC(=O)Nc1ccc(F)cc1)c1cccc(F)c1 (stereo unspecified)	-11.2%
O=S(=O)(Nc1nc(-c2sccc2Cl)cs1)c1cc(Cl)ccc1Cl	105% (active)
CCCCCN(C(=O)CCC(=O)OC(C)C(=O)c1ccccc1)c1c(N)n(CCCC)c(=O)[nH]c1=O (stereo unspecified)	-10.3%
